Test results published in the supplement of paper PMC3545927.
The list shows a part of the results. No count for the full screen is at hand.

Biological target: furin, P09958
Assay: furin cleavage Z-score vs untreated control; higher = more cleavage, active = 3.5 or more, inactive = 1 or less, 8 variable residues between constant flanks
Method in brief: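 Peptides 8 residues long, fused to a cDNA oligonucleotide, were fixed to magnetic beads by the N-terminus and exposed to purified furin. The 0.01 ml reactions contained 50 mM HEPES pH 7.5 with CaCl2 and NaCl at 1:10 enzyme:substrate and ran 7.5, 15 or 30 min. For the cleavage Z-score, log counts of sequenced released DNA were compared with furin-free reactions, lowess-adjusted and scaled by median absolute deviation.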

Chain of furin, P09958 (P09958 whole entry): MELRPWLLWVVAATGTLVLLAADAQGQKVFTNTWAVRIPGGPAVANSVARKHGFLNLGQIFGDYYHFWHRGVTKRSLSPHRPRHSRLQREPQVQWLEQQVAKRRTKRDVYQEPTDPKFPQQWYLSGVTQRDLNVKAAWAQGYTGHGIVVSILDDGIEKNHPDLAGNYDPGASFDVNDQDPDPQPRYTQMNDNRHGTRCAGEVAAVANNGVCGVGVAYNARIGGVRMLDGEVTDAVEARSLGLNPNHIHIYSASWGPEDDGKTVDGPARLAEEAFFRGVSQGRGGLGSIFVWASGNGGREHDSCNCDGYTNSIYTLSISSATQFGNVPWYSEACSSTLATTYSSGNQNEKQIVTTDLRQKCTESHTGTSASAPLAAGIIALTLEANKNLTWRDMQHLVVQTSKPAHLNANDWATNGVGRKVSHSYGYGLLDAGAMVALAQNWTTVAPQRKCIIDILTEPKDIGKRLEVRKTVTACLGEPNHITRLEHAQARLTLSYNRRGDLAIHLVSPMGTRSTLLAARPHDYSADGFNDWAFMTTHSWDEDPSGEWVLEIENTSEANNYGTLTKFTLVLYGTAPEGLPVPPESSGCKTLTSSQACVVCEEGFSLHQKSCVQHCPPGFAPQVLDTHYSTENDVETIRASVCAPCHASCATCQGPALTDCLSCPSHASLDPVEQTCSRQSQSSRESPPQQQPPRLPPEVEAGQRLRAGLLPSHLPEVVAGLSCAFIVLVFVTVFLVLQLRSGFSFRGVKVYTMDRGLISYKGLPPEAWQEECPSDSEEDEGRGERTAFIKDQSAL

| Sequence | furin cleavage Z-score (7.5 min) | furin cleavage Z-score (15 min) | furin cleavage Z-score (30 min) |
| --- | --- | --- | --- |
| CATGWLAGLFAGNASASA [HC378] | 1 | 1.08 | 0.703 (inactive) |
| CATTPCSGSCAGNASASA [HC1940] | -1.36 (inactive) | -1.27 (inactive) | -2.07 (inactive) |
| CAVQLINTNGAGNASASA [HC366] | 0.569 (inactive) | -1.46 (inactive) | 0.762 (inactive) |
| CARTVVLTESAGNASASA [HC1326] | 0.659 (inactive) | 0.273 (inactive) | -0.545 (inactive) |
| CAQPARIGRAAGNASASA [FS-1152] | 5.34 (active) | 7.28 (active) | 7.16 (active) |
| CAAASLRAFTAGNASASA [HC1537] | -0.944 (inactive) | -0.499 (inactive) | -0.478 (inactive) |
| CAQKLETFWAAGNASASA [HC1038] | 2.24 | -0.183 (inactive) | -1.19 (inactive) |
| CALLARGGRAAGNASASA [HC1626] | 3.15 | 3.33 | 3.52 (active) |
| CATPSRAGRAAGNASASA [FS-99] | 3.27 | 3.92 (active) | 2.86 |
| CATPSRMIRTAGNASASA [FS-1425] | 4.04 (active) | 5.44 (active) | 5.33 (active) |
| CATPSRCVRIAGNASASA [FS-203] | 0.645 (inactive) | -1.67 (inactive) | -0.417 (inactive) |
| CAQKKRGGPAAGNASASA [WN3] | 0.322 (inactive) | -1.02 (inactive) | 0.637 (inactive) |
| CAMGECSQHLAGNASASA [HC1696] | 2.31 | 0.612 (inactive) | 1.45 |
| CAVVCCGMSYAGNASASA [HC102] | -1.2 (inactive) | -0.443 (inactive) | -0.831 (inactive) |
| CAGACYSIEPAGNASASA [HC1595] | -0.464 (inactive) | -0.533 (inactive) | -1.27 (inactive) |
| CADVMEECSQAGNASASA [HC1810] | 0.0621 (inactive) | 0.463 (inactive) | -0.158 (inactive) |
| CAEVVTSDWVAGNASASA [HC2211] | -1.36 (inactive) | -1.03 (inactive) | -1.22 (inactive) |
| CAFLLALLSCAGNASASA [HC249] | -0.759 (inactive) | -1.73 (inactive) | -0.995 (inactive) |
| CAHANRTGRAAGNASASA [FS-130] | 3.34 | 5.9 (active) | 5.93 (active) |
| CAHAVGIFRAAGNASASA [HC748] | -0.783 (inactive) | -0.538 (inactive) | 0.453 (inactive) |
| CAVVCCSPSYAGNASASA [HC2059] | 0.343 (inactive) | 0.71 (inactive) | -0.572 (inactive) |
| CANTNGSWHLAGNASASA [HC368] | -0.455 (inactive) | 0.77 (inactive) | -0.519 (inactive) |

| Sequence | furin cleavage Z-score (7.5 min) | furin cleavage Z-score (15 min) | furin cleavage Z-score (30 min) |
| --- | --- | --- | --- |
| CARRQPIPKAAGNASASA [HC191] | -0.467 (inactive) | -0.696 (inactive) | -2.34 (inactive) |
| CARKARYAIQAGNASASA [FS-1901] | 1.15 | 3.07 | 5.59 (active) |
| CAEDAASLRAAGNASASA [HC1536] | 1.18 | 0.0869 (inactive) | 0.0662 (inactive) |
| CARRKRYAEHAGNASASA [FS-3056] | 8.67 (active) | 11.2 (active) | 9.71 (active) |
| CARRGRAARHAGNASASA [FS-1609] | 7.16 (active) | 6.27 (active) | 7.79 (active) |
| CARRGRPGLKAGNASASA [FS-2066] | -0.499 (inactive) | -1.08 (inactive) | -0.201 (inactive) |
| CARKARWLRAAGNASASA [FS-2262] | 8.22 (active) | 9.39 (active) | 8.11 (active) |
| CARDPRAAIQAGNASASA [FS-2905] | -0.00694 (inactive) | -0.144 (inactive) | 0.0435 (inactive) |
| CARRGRAGSDAGNASASA [FS-2065] | -0.603 (inactive) | -0.507 (inactive) | -0.432 (inactive) |
| CAVVCCSMSAAGNASASA [HC2083] | 0.0703 (inactive) | -1.17 (inactive) | -0.85 (inactive) |
| CAGGWVAAQLAGNASASA [HC1067] | -0.864 (inactive) | -1.6 (inactive) | 0.105 (inactive) |
| CAVVVATDALAGNASASA [HC877] | -0.345 (inactive) | -0.967 (inactive) | -0.904 (inactive) |
| CARRKRYAIQAGNASASA [FU8] | 8.03 (active) | 11.3 (active) | 11.2 (active) |
| CARRKRCMRHAGNASASA [FS-2295] | 6.23 (active) | 8.55 (active) | 6.72 (active) |
| CARRKRYAIQAGNASASA [FS-3205] | 8.13 (active) | 11.7 (active) | 10.8 (active) |
| CAREIRSEEPAGNASASA [FS-2005] | 0.429 (inactive) | -0.412 (inactive) | -0.762 (inactive) |
| CARRKRKKKHAGNASASA [FS-1777] | -0.226 (inactive) | 0.662 (inactive) | 2.03 |
| CARCRKSCEHAGNASASA [FS-1997] | -0.455 (inactive) | -0.923 (inactive) | 0.798 (inactive) |
| CARVQRMAEHAGNASASA [FS-2841] | 2.56 | 3.98 (active) | 4.15 (active) |
| CARRKRKVLHAGNASASA [FS-2515] | 1.78 | 1.49 | 4.34 (active) |
| CAEVATSTWVAGNASASA [HC2183] | -1.15 (inactive) | -1.35 (inactive) | -0.393 (inactive) |
